# Measurements as given in PubChem BioAssay AID1578 (Sanford-Burnham Center for Chemical Genomics, 2009).
# Several values for one entry are separate records, joined by “and”; a condition that tells them apart may be missing. Equal entries are not always repeated. Among all 290,000 compounds or so, about 3,000 (1%) were called active. No stated cut-off is given here; in the data, active means inhibition mostly above about 36% (no sharp cut-off); inactive means mostly below about 34%. The entries come from a sample that favours actives as a whole.
# Test: inhibition of NOD1-driven NF-kB reporter – cell-based, luminescence, uHTS, primary screen (AID 1578);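 further: HEK-293T reporter cells stimulated with the NOD1 agonist gamma-tri-DAP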
# Details: NOD1-driven NF-kB luciferase reporter cells, at 4 µM, stronger effect = higher value
row,Structure (SMILES),inhibition
1,Cc1ccc(NC(=O)c2cc3ccccc3o2)cc1S(=O)(=O)N(C)C,-60.5% (inactive)
2,CO/N=C/c1ccc(N2CCCC2)c([N+](=O)[O-])c1,-21.4% (inactive)
3,O=C1CC(c2cc(F)ccc2F)c2cc3c(cc2N1)CCC3 (stereo unspecified),64.2% (active)
4,CCC(=O)Nc1sc2c(c1C(N)=O)CCC2,0.4% (inactive)
5,CC(=O)NC(Cc1ccc(C)cc1)C(=O)NC1CCN(C(=O)c2ccc([N+](=O)[O-])cc2)CC1 (stereo unspecified),-4.9% (inactive)
6,O=C(Cn1c(=O)oc2ccccc21)NC(=O)NCc1ccco1,-3.9% (inactive)
7,CCOC(=O)NC(=O)/C(C#N)=N\Nc1ccc(Cl)cc1,-37.5% (inactive)
8,Fc1ccccc1Cc1nnc2n1N=C(c1ccc(Cl)cc1)CS2,-16% (inactive)
9,C=C1C(=O)O[C@H]2C[C@]3(C)C([C@@H](OC(=O)/C(C)=C/C)[C@H]12)[C@](C)(O)CC[C@H]3O (stereo partly specified),13.6% (inactive)
10,CN(C)C(=O)CN1C(=O)NC2(CCCc3ccccc32)C1=O (stereo unspecified),-1.9% (inactive)
11,CCOC(=O)c1c(-c2ccccc2)csc1N1C(=O)Nc2ccccc2N1O,-27.8% (inactive)
12,CC(=O)[C@H]1CC[C@H]2[C@@H]3CCC4=CC(=O)CC[C@]4(C)[C@H]3CC[C@]12C,5.4% (inactive) and -4.1% (inactive)
13,N#CCCn1cc(/C=C/C(=O)O)c(-c2ccc(F)cc2)n1,-31.6% (inactive)
14,Cc1c(Cl)cccc1NC(=O)NNC(=O)CCc1ccccc1,28% (inactive)
15,CC(=O)Nc1ccc(Oc2cnccn2)cc1,-8.8% (inactive)
16,O=S(=O)(c1ccc(Cl)c(Cl)c1)c1snnc1-c1ccccc1,77.3% (active)
17,CN1CCCC1=Nc1c2c(nc3ccccc13)N(C)CC2,-12.3% (inactive)
18,C[C@H]1CCC[C@]2(C)C[C@H]3OC(=O)C(CN4CCCCCC4)[C@H]3C=C12 (stereo partly specified),34% (active)
19,CCCOc1ccc(/C=C/C(=O)Nc2ccc([N+](=O)[O-])cc2)cc1,76.6% (active)
20,COc1ccc(C(=O)N/C(=C/c2cccs2)c2nc3ccccc3[nH]2)cc1OC,-5.7% (inactive)
21,NNC(=O)CSc1cccc2cccnc12,-24.8% (inactive)

row,Structure (SMILES),inhibition
1,CCOC(=O)CNC(=O)c1cc(-c2ccc3c(c2)OCCO3)oc1C,-24% (inactive)
2,CN1/C(=C\C(=S)NC(=O)c2ccccc2Cl)C(C)(C)c2ccccc21,-48.3% (inactive)
3,COc1cc(/C=C(\C#N)C(N)=O)ccc1OS(=O)(=O)c1ccc(C)cc1,14.7% (inactive)
4,OCCN1CCN(CC(O)COC(c2ccc(F)cc2)c2ccc(F)cc2)CC1 (stereo unspecified),-11.1% (inactive)
5,COc1cc(/C=N/Nc2ccccn2)ccc1O,7.2% (inactive)
6,CCCCC/C(=N\NC(=O)Nc1ccccc1)c1ccccc1,-2.9% (inactive)
7,CC1=NNC(=O)/C1=C\c1cn(-c2ccccc2)nc1-c1ccc(F)cc1,-39.1% (inactive)
8,Cc1cccc(NC(=S)N/N=C/c2cccn2Cc2ccc(F)cc2)c1,23.3% (inactive)
9,Nc1c(Cl)ncnc1N/N=C/c1ccc2ccccc2n1,109% (active)
10,O=C(CN1CCN(C(=O)C2CCCO2)CC1)Nc1ccc(F)cc1 (stereo unspecified),-12% (inactive)
11,CC1=CC(C)(C)N(C(=O)CN2C(=O)c3ccccc3C2=O)c2ccc(C)cc21,33.2% (active)
12,O=S(=O)(Nc1cccc(S(=O)(=O)N2CCCCCC2)c1)c1ccccc1,-11.7% (inactive)
13,Cc1onc(-c2ccccc2Cl)c1C(=O)OCC(=O)c1c(N)n(C)c(=O)n(C)c1=O,-8.2% (inactive)
14,COc1ccc2nc(NC(C)=O)sc2c1,-12.9% (inactive)
15,Cc1noc(C)c1COC(=O)[C@@H](NC(=O)c1ccccc1Cl)C(C)C,-17.3% (inactive)
16,CCN1C(=O)N(CC)C2C1N(C(C)=O)C(=O)N2C(C)=O (stereo unspecified),-26.2% (inactive)
17,O=C(c1cc2sccc2n1Cc1ccccc1)N1CCc2ccccc21,-5.9% (inactive)
18,Cc1oc2ccc(O)c(CN3CCOCC3)c2c1C(=O)c1ccc(Cl)cc1,27.5% (inactive)
19,O=C(CSc1nc2c(cnn2-c2ccc(F)cc2)c(=O)[nH]1)N1CCCc2ccccc21,4.3% (inactive)
20,COc1ccc(OC)c(N/C=C/C(=O)c2ccc(OC)c(OC)c2)c1,-24.7% (inactive)
21,CC(C)(C)c1nc2cc(Cl)c([N+](=O)[O-])cc2o1,-22.4% (inactive)

row,Structure (SMILES),inhibition
1,COc1ccc(N=CC2=C(O)c3ccccc3C2=O)cc1,52.5% (inactive)
2,CCN1CCN(CC(=O)c2c[nH]c3ccc(C)cc23)CC1,-10.6% (inactive)
3,Cc1cccc(NC(=O)CCCN2C(=O)C(c3ccccc3)Oc3cccnc32)c1C (stereo unspecified),42.2% (active)
4,CCN(C(=O)COC(=O)/C=C/c1cccc(Br)c1)C1CCS(=O)(=O)C1 (stereo unspecified),-18.9% (inactive)
5,CCOC(=O)N1CCN(S(=O)(=O)N2CCCC(C(=O)NCCc3ccccc3)C2)CC1 (stereo unspecified),-26.5% (inactive)
6,CCC(=O)/C=C1/Sc2ccc(OC)cc2N1CC,22.6% (inactive)
7,COc1ccc(NC(=S)N2CCN(c3ccccn3)CC2)cc1,-4.7% (inactive)
8,O=C1N(c2ccccc2)C[C@@H]2C[C@@H](c3cc4ccccc4o3)N3CCC[C@@]123,98% (active)
9,FC(F)(F)c1cc(-c2ccccc2)nc(N2CCCCC2)n1,8.3% (inactive)
10,O=C(CSc1nnnn1-c1ccccc1)CC(=O)Nc1ccc(Cl)cc1,73.1% (active)
11,COCCN(C(=O)CCC(=O)Nc1cc(C)on1)C(C(=O)NC1CCCC1)c1ccccc1C (stereo unspecified),-13.7% (inactive)
12,O=C1/C(=C\c2cc(Br)cc(Br)c2O)SC(=S)N1Cc1ccccc1,73.3% (active)
13,Cc1ccccc1S(=O)(=O)Cc1ccc(C(=O)N2CCN(c3ccccc3F)CC2)o1,21.3% (inactive)
14,Cc1ccc(-c2nc3cnccn3c2Nc2c(C)cccc2C)o1,71% (active)
15,CCN1C(=NCC(C)C)N[C@@H](c2cccc(C(F)(F)F)c2)C(C(=O)OC)=C1C,-18.8% (inactive)
16,CC(C)(C)c1cc(CCC(=O)NCCc2ccccn2)cc(C(C)(C)C)c1O,-9.5% (inactive)
17,CS(=O)(=O)c1ccc2nc(NC(=O)c3cccc(Cl)c3)sc2c1,-1.3% (inactive)
18,Cc1ccc(CNC(=O)Nc2ccc(OC(F)(F)F)cc2)n1C,-21.3% (inactive)
19,COc1ccc(CNC(=O)C(c2cccs2)N(Cc2ccco2)C(=O)Cc2cccs2)cc1 (stereo unspecified),23.3% (inactive)
